In ChEMBL document CHEMBL1961873, “Compounds: GSK PKIS; Assays: Nanosyn kinase panel” (2012) one finds inhibition data, which are given here for 34 compounds.

Each structure is given as a SMILES string.

One assay deals with T1, Aurora kinase A (Homo sapiens) (UniProt O14965).
T1 sequence (whole entry): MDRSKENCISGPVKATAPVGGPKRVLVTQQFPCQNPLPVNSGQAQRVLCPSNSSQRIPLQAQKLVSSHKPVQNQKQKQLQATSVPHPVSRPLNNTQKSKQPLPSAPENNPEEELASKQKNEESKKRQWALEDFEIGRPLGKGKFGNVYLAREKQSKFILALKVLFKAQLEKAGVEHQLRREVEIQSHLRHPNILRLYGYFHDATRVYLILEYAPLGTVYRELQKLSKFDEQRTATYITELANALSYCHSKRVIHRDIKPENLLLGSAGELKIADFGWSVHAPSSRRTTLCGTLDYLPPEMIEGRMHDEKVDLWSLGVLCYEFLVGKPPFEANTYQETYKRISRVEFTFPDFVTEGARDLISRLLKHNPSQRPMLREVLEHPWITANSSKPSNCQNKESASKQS
Conditions: at 0.1 µM.
Consider `NC(=O)c1ccc(Oc2nccc(-c3c(-c4ccc(F)cc4)ncn3C3CCNCC3)n2)cc1`, for which the inhibition was 3.58%.

In the case of `Fc1ccc(-c2ncn(CCCN3CCOCC3)c2-c2ccncc2)cc1`, the inhibition was -0.48%.

Consider `COc1cccc(/C=N/Nc2ncnc3c2cnn3-c2cccc(OC)c2)c1`, for which the inhibition worked out at 2.87%.

Take `N#Cc1ccc(Oc2nccc(-c3c(-c4ccc(F)cc4)ncn3C3CCNCC3)n2)cc1`: the inhibition was 3.21%.

Consider `COc1ccc(-c2ccc3c(NC(=O)C4CC4)n[nH]c3n2)cc1`, for which the inhibition worked out at 1.67%.

For `O=C(Nc1n[nH]c2cc(-c3ccccc3)ccc12)C1CC1`, the inhibition stood at 1.71%.

As for `COC(=O)Nc1nc2ccc(Sc3ccc(NC(=O)Nc4cc(C(F)(F)F)ccc4F)cc3)cc2[nH]1`, the inhibition was found to be 1.16%.

Take `CN(c1ccc(NC(=O)Nc2c(Cl)cccc2Cl)cc1)c1ccnc(Nc2cccc(CS(C)(=O)=O)c2)n1`: the inhibition turned out to be 73.9%.

On to `O=C1Nc2ccc(I)cc2C1=Cc1cc(Br)c(O)c(Br)c1`, for which the inhibition turned out to be 3.6%.

For `Clc1ccc(CNc2nccc(-c3cnn4ncccc34)n2)cc1`, the inhibition was found to be 0.34%.

For `C/C(Nc1ccc(S(N)(=O)=O)cc1)=C1/C(=O)Nc2ccccc21`, the inhibition came to 2.21%.

Regarding `CCc1nccc2c1nc(-c1nonc1N)n2CC`, the inhibition is 2.35%.

With `NC(=O)c1cc(-c2ccncc2)cc(-c2ccccc2)c1N`, the inhibition is 2.73%.

As to `COc1cc(Nc2ncc(-c3ccccc3)o2)cc(OC)c1OC`, the inhibition was determined as 15.7%.

As to `NS(=O)(=O)c1ccc(N/N=C2\C(=O)Nc3ccc(-c4cnco4)cc32)cc1`, the inhibition was determined as 1.82%.

Consider `COc1cc2ncn(-c3cc(OCCc4ccccc4)c(C(N)=O)s3)c2cc1OC`, for which the inhibition was found to be 2.54%.

Turning to `Cc1nnc(-c2ccc(C)c(-c3ccc(C(=O)NCc4ccc(Cl)cc4)cc3)c2)o1`, the inhibition was -1.43%.

As for `C#Cc1cccc(Nc2ncnc3ccc(OCCCCNCCS(C)(=O)=O)cc23)c1`, the inhibition is -1.65%.

On to `COc1cccc(-n2cnc3c(N/N=C/c4ccncc4)ncnc32)c1`, for which the inhibition was -0.8%.

As to `COc1ccc2cc(-c3c(-c4ccncc4)nc(-c4ccc(S(C)(=O)=O)cc4C)n3C)ccc2c1`, the inhibition came out at 2.7%.

With `COc1ccc2ncn(-c3cc(O[C@H](C)c4ccccc4Cl)c(C(N)=O)s3)c2c1`, the inhibition was -1.27%.

Consider `O=C1NC(=O)C(c2cccc(Cl)c2)=C1Nc1ccc(Cl)c(C(=O)O)c1`, for which the inhibition was determined as 2.92%.

In the case of `CN1CCN(CCCNc2nc3ccc(Oc4ccc(NC(=O)Nc5cc(C(F)(F)F)ccc5F)cc4)cc3[nH]2)CC1`, the inhibition is -1.66%.

With `C[C@@H](Oc1cc(-n2cnc3ccc(OC4CCN(C)CC4)cc32)sc1C(N)=O)c1ccccc1Cl`, the inhibition was -0.97%.

In the case of `c1ccc(Oc2ccc(Nc3ncc(-c4ccccc4)o3)cc2)cc1`, the inhibition is 1.36%.

As for `CN(C)CCCNc1nccc(-c2c(-c3ccc(F)cc3)nn3cc(C(F)(F)F)ccc23)n1`, the inhibition is -2.9%.

Turning to `COc1cc2ncn(-c3cc(OCc4ccccc4C(F)(F)F)c(C(C)=O)s3)c2cc1OC`, the inhibition was 2.64%.

Consider `COc1ccc2cc(-c3c(-c4ccncc4)nc(-c4ccc([S+](C)[O-])cc4C)n3C)ccc2c1` (stereo not drawn), for which the inhibition was -0.61%.

On to `Fc1ccc(-c2ncn(C3CCNCC3)c2-c2ccnc(Oc3ccc4c(c3)OCO4)n2)cc1`, for which the inhibition amounted to 4.04%.

On to `NC(=O)c1cc(-c2ccc(F)cc2)cc(-c2ccncc2)c1N`, for which the inhibition stood at 3.42%.

On to `CCC(=O)Nc1ccc(C)c(-c2ccc(C(=O)NCC3CC3)cc2)c1`, for which the inhibition amounted to 1.72%.

With `c1ccc(-c2n[nH]cc2-c2ccnc(-c3ccc(OCCN4CCOCC4)cc3)c2)nc1`, the inhibition is 0.43%.

Turning to `O=C(NCC1CC1)c1ccc(-c2cccc(C(=O)NC3CC3)c2)cc1`, the inhibition worked out at 1.42%.

For the compound `NC(=O)Cc1ccccc1Oc1nccc(-c2c(-c3ccc(F)cc3)ncn2C2CCNCC2)n1`, the inhibition came out at 1.9%.

The target in another assay is T1, Aurora kinase A (Homo sapiens). Conditions: at 1 µM.
Take `NC(=O)c1ccc(Oc2nccc(-c3c(-c4ccc(F)cc4)ncn3C3CCNCC3)n2)cc1`: the inhibition was determined as 2.99%.

Take `Fc1ccc(-c2ncn(CCCN3CCOCC3)c2-c2ccncc2)cc1`: the inhibition amounted to 3.87%.

Regarding `COc1cccc(/C=N/Nc2ncnc3c2cnn3-c2cccc(OC)c2)c1`, the inhibition was 3.52%.

As to `N#Cc1ccc(Oc2nccc(-c3c(-c4ccc(F)cc4)ncn3C3CCNCC3)n2)cc1`, the inhibition is 4.78%.

Take `COc1ccc(-c2ccc3c(NC(=O)C4CC4)n[nH]c3n2)cc1`: the inhibition was 9.18%.

Consider `O=C(Nc1n[nH]c2cc(-c3ccccc3)ccc12)C1CC1`, for which the inhibition was found to be 13.2%.

For `COC(=O)Nc1nc2ccc(Sc3ccc(NC(=O)Nc4cc(C(F)(F)F)ccc4F)cc3)cc2[nH]1`, the inhibition is 7.64%.

As for `CN(c1ccc(NC(=O)Nc2c(Cl)cccc2Cl)cc1)c1ccnc(Nc2cccc(CS(C)(=O)=O)c2)n1`, the inhibition stood at 97.6%.

Turning to `O=C1Nc2ccc(I)cc2C1=Cc1cc(Br)c(O)c(Br)c1`, the inhibition is 9.69%.

Consider `Clc1ccc(CNc2nccc(-c3cnn4ncccc34)n2)cc1`, for which the inhibition is 10.8%.

For `C/C(Nc1ccc(S(N)(=O)=O)cc1)=C1/C(=O)Nc2ccccc21`, the inhibition amounted to 37.8%.

`CCc1nccc2c1nc(-c1nonc1N)n2CC`: the inhibition was determined as 11.2%.

For `NC(=O)c1cc(-c2ccncc2)cc(-c2ccccc2)c1N`, the inhibition is 6.63%.

In the case of `COc1cc(Nc2ncc(-c3ccccc3)o2)cc(OC)c1OC`, the inhibition turned out to be 75.5%.

Take `NS(=O)(=O)c1ccc(N/N=C2\C(=O)Nc3ccc(-c4cnco4)cc32)cc1`: the inhibition stood at 33.1%.

Regarding `COc1cc2ncn(-c3cc(OCCc4ccccc4)c(C(N)=O)s3)c2cc1OC`, the inhibition was determined as 8.4%.

Turning to `Cc1nnc(-c2ccc(C)c(-c3ccc(C(=O)NCc4ccc(Cl)cc4)cc3)c2)o1`, the inhibition was -4.05%.

`C#Cc1cccc(Nc2ncnc3ccc(OCCCCNCCS(C)(=O)=O)cc23)c1`: the inhibition is -0.05%.

Turning to `COc1cccc(-n2cnc3c(N/N=C/c4ccncc4)ncnc32)c1`, the inhibition was 13%.

As to `COc1ccc2cc(-c3c(-c4ccncc4)nc(-c4ccc(S(C)(=O)=O)cc4C)n3C)ccc2c1`, the inhibition amounted to 17.6%.

With `COc1ccc2ncn(-c3cc(O[C@H](C)c4ccccc4Cl)c(C(N)=O)s3)c2c1`, the inhibition amounted to 0.29%.

Take `O=C1NC(=O)C(c2cccc(Cl)c2)=C1Nc1ccc(Cl)c(C(=O)O)c1`: the inhibition amounted to 8.62%.

Turning to `CN1CCN(CCCNc2nc3ccc(Oc4ccc(NC(=O)Nc5cc(C(F)(F)F)ccc5F)cc4)cc3[nH]2)CC1`, the inhibition is -0.34%.

As to `C[C@@H](Oc1cc(-n2cnc3ccc(OC4CCN(C)CC4)cc32)sc1C(N)=O)c1ccccc1Cl`, the inhibition was -0.02%.

As for `c1ccc(Oc2ccc(Nc3ncc(-c4ccccc4)o3)cc2)cc1`, the inhibition was found to be 10.2%.

With `CN(C)CCCNc1nccc(-c2c(-c3ccc(F)cc3)nn3cc(C(F)(F)F)ccc23)n1`, the inhibition stood at 6.4%.

For `COc1cc2ncn(-c3cc(OCc4ccccc4C(F)(F)F)c(C(C)=O)s3)c2cc1OC`, the inhibition was 4.46%.

Regarding `COc1ccc2cc(-c3c(-c4ccncc4)nc(-c4ccc([S+](C)[O-])cc4C)n3C)ccc2c1` (stereo not drawn), the inhibition was determined as 4.24%.

Consider `Fc1ccc(-c2ncn(C3CCNCC3)c2-c2ccnc(Oc3ccc4c(c3)OCO4)n2)cc1`, for which the inhibition worked out at 2.71%.

Turning to `NC(=O)c1cc(-c2ccc(F)cc2)cc(-c2ccncc2)c1N`, the inhibition amounted to 4.02%.

On to `CCC(=O)Nc1ccc(C)c(-c2ccc(C(=O)NCC3CC3)cc2)c1`, for which the inhibition was 4.11%.

With `c1ccc(-c2n[nH]cc2-c2ccnc(-c3ccc(OCCN4CCOCC4)cc3)c2)nc1`, the inhibition turned out to be 7.41%.

As to `O=C(NCC1CC1)c1ccc(-c2cccc(C(=O)NC3CC3)c2)cc1`, the inhibition was determined as 6.45%.

As for `NC(=O)Cc1ccccc1Oc1nccc(-c2c(-c3ccc(F)cc3)ncn2C2CCNCC2)n1`, the inhibition amounted to 0.49%.
